Compound activity: PubChem BioAssay, National Center for Advancing Translational Sciences (NCATS)
Anthrax LT inh – anthrax lethal toxin internalization inhibition; Cells, anthrax lethal toxin internalization, FRET ratio (460/530); Potency, µM (top dose mostly 40 µM), usual class: inhibitors; 0.67% of 70,000 active; AID 912; further: nearly all actives have a fitted effect of over 50% in size
SmPrx2 inh – Schistosoma mansoni Prx2 inhibition | S. mansoni Prx2 activity coupled to TGR/GSH (TGR is thioredoxin glutathione reductase), NADPH fluorescence loss, qHTS | Potency, µM | 0.07% of 65,000 active
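Prx2 activity was followed as the loss of NADPH fluorescence (ex 365/em 450 nm), read every 30 sec for 8 min after H2O2 start. The enzyme mix (50 nM Prx2, 25 nM TGR, GSH, NADPH; pH 7.4 phosphate buffer) was incubated with compound for 15 min at room temperature first.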
AmpC nodet inh – inhibitors of E. coli AmpC beta-lactamase without detergent. Potency, µM (series often up to 28.7 µM). P00811. AmpC nitrocefin hydrolysis, absorbance 480 nm, no detergent. 1.8% of 71,000 active. AID 585
Target sequence (P00811 whole entry, looked up): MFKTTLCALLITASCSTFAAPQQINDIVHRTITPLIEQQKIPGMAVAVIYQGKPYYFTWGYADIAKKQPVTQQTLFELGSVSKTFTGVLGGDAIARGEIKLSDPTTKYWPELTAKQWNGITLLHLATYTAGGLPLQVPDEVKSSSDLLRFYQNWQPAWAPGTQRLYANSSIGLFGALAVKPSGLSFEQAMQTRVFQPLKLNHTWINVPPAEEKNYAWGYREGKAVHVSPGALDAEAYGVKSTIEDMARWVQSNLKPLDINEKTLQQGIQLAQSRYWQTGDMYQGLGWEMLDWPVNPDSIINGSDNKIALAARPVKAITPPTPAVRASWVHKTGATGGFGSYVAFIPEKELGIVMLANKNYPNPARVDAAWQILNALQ
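AmpC, 20 mM phosphate pH 7.0; 15 min cpd preinc, RT; start with nitrocefin (800 uM stock); A480 kinetic read, 20 s intervals, 4 min. No-enzyme wells = negative control.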
AmpC inh det – blocks E. coli AmpC beta-lactamase in presence of detergent. P00811. purified AmpC, nitrocefin hydrolysis with detergent. Potency, µM (titrated, usually from 28.7 µM). 0.09% of 71,000 active; active means well fitted curve in the direction sought with a large enough effect; inconclusive means small, poorly fitted or top-dose-only effect
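E. coli AmpC (5.3 nM) in 20 mM phosphate pH 7.0 with 0.01% Triton X-100, preincubated 15 min RT with compound; nitrocefin (2 uL of 800 uM stock) hydrolysis followed by 480 nm absorbance every 20 s over 4 min.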
Numbers stand for hits; n = inactive; u = inconclusive; x = no result shown; ! = not confirmed by another sample; [ ] = dose if it differs, or a comment. The list is not random: actives were taken first. Their share in the collection is about 2.6%. Unless noted, the call rests on the fitted dose curve.

SMILES	Anthrax LT inh	SmPrx2 inh	AmpC nodet inh	AmpC inh det
O=C1CCC(c2ccccc2)=NN1c1nc2ccccc2s1	u	n	n[5.75 µM]	n[5.75 µM]
O=c1[nH]c2ccccc2n1CCCSCCCn1c(=O)[nH]c2ccccc21	u	n	n	n
CCN(CCNC(=O)C1CCCN(S(=O)(=O)c2cnc[nH]2)C1)c1ccccc1 (stereo unspecified)	n	n	4µM[single pt active]	n
NC(=O)c1cc(-c2ccccc2)nc(N2CCOCC2)n1	n	x	u	n
CN(C)c1ccc(C(=O)Nc2nc3c(s2)CCCC3)cc1	13µM	n	n	n
Cc1ccc(NC(=O)CC2Oc3ccc(C)cc3NC2=O)cc1 (stereo unspecified)	n	n	n	n
O=C(c1ccc(NC2=NC3CS(=O)(=O)CC3S2)cc1)N1CCN(C(=O)c2ccco2)CC1 (stereo unspecified)	n	n	4µM[single pt active]	n
COc1ccc(CNC(=O)c2cc(-c3cccc(OC)c3)on2)cc1	u	n	n	n
CN(C)CCCN1c2ccccc2Sc2ccccc21	10µM	n	n	n
COc1ccc(C2=NOC(C(=O)Nc3cc(C)nn3-c3ccccc3)C2)cc1OC (stereo unspecified)	n	n	4µM[single pt active]	n
COc1ccc(NC(=O)CC2Oc3ccc(C)cc3NC2=O)cc1 (stereo unspecified)	n	n	4µM[single pt active]	n
CCCSc1nnc(Cn2c(=O)sc3ccccc32)n1C	n	n	4µM[single pt active]	n
CCOC(=O)N1CCN(C(=O)c2cccc(NC3=NC4CS(=O)(=O)CC4S3)c2)CC1 (stereo unspecified)	n	n	n	n
COC(=O)c1cc2sccc2n1CC(=O)N1CCCc2ccccc21	10µM	n	n	n
Cc1ccc(C2CC(c3cccc(Cl)c3)n3nc(N)nc3N2)cc1 (stereo unspecified)	n	n	n	n
O=C(N/N=C1/C[C@@H](O)[C@@H](O)[C@@H]2[C@@H]3C(=O)N(C4CCCCC4)C(=O)[C@H]3CC[C@H]12)OCc1ccccc1	n[8 µM]	x	x	x
CC(=O)Oc1ccc2cc(-c3nc4ccccc4n3C)c(=O)oc2c1	u	18	n	n
COc1cc2c(=O)n(Cc3ccco3)c(=O)n(CC(=O)c3ccc(Br)cc3)c2cc1OC	n	n	n	n
CCn1c(SCC(=O)c2cc(OC)ccc2OC)nnc1-c1ccncc1	x	n	n	n
O=c1n(-c2ccccc2)c(=O)n2n1CC[C@H]1/C(=N\OC[C@@H](O)COCc3ccco3)[C@H]3O[C@@H]3[C@@H](O)[C@@H]12	n[8 µM]	x	x	x
Cc1[nH]nc2nc(SCC(=O)NCC3CCCO3)n(-c3ccc(Br)cc3)c(=N)c12 (stereo unspecified)	n	n	n	n
O=C(Cn1c(-c2ccccc2)noc1=O)Nc1ccc(S(=O)(=O)N2CCOCC2)cc1	n	n	n	n
Cc1cccc(CN2CCC(CNC(=O)C3CCCN(S(=O)(=O)c4cnc[nH]4)C3)CC2)c1 (stereo unspecified)	n	n	3.2µM[single pt active]	n
CO[C@@H]([CH2][Hg])CN1C(=O)c2ccccc2S1(=O)=O.Cn1c(=O)c2nc[nH]c2n(C)c1=O	u	1.3	n[5.75 µM]	n[5.75 µM]
Cc1noc(C)c1C(=O)Nc1nc(C23CC4CC(CC(C4)C2)C3)cs1	10µM	n	n	n
SMILES	Anthrax LT inh	SmPrx2 inh	AmpC nodet inh	AmpC inh det
Cc1ccc(-c2nn3c(C)nnc3s2)cc1NC(=O)COc1ccc(Cl)cc1	n	n	n	n
O=C(Nc1ccc2c(c1)OCO2)C1CCN(S(=O)(=O)c2cccs2)CC1	n	n	u	n
O=C(NCCCN1CCCCC1)C1(S(=O)(=O)c2ccc(Cl)cc2)CC1	n	n	4µM[single pt active]	n
Cc1cccc(CNc2ccnc(-c3cccc(C#N)c3)n2)c1	5µM	n	n	n
CC(C)(C)n1nc2c(c1NC(=O)COc1ccc(Cl)cc1)CSC2	u	n	13µM	n
Nc1nc(-c2ccccc2)cc(-c2ccccc2O)n1	n	n	n	n
N#CC(=C1CCCC1)c1nc(-c2ccccc2O)cs1	n	n	6.3µM	n
O=C(NCCN1CCCC1)C1(S(=O)(=O)c2ccc(Cl)cc2)CC1	n	n	n	n
O=C(Cn1c(-c2ccccc2)noc1=O)Nc1ccc(N2CCCCCC2)cc1	u	n	13µM	n
COc1ccc(OC)c(C2CC(=O)N3CN(c4cccc(Cl)c4)CSC3=C2C#N)c1 (stereo unspecified)	n	n	n	n
O=C(Nc1ccc2c(c1)OCO2)C1Cc2ccccc2CN1S(=O)(=O)c1cccs1 (stereo unspecified)	u	n	10µM[single pt active]	n
O=C(O)C(Cl)(Cl)Br	n	x	n	n
O=C1c2ccccc2S(=O)(=O)N1CC(O)COc1ccc(Br)cc1 (stereo unspecified)	n	x	n	n
Cc1cccc(C2CC(c3ccc(F)cc3)Nc3nc(N)nn32)c1 (stereo unspecified)	n	n	4µM[single pt active]	n
Cc1cccc(C2CC(c3ccc(Cl)cc3)Nc3nc(N)nn32)c1 (stereo unspecified)	n	n	4µM[single pt active]	n
CCOC(=O)c1ccc(NC(=O)C2CCN(S(=O)(=O)CC)CC2)cc1	n	n	n	n
COc1c2ccoc2nc2c(OC)c(OC[C@H](O)C(C)(C)O)ccc12	13µM!	n	n	n
CCC(C)NC(=O)CS(=O)Cc1nc(-c2ccccc2C)oc1C (stereo unspecified)	n	n	4µM[single pt active]	n
COc1ccc(CNC(=O)c2cc(-c3ccc(OC)c(OC)c3)on2)cc1	n	n	n	n
CCOC(=O)OCC1OC(c2ccccc2)C=CC1Oc1ccc2oc(=O)cc(C)c2c1 (stereo unspecified)	n[8 µM]	x	x	x
O=C1/C(=C/c2ccccc2)[C@@H](NC2CCCCC2)c2ccccc21	4µM	x	n[5.75 µM]	n[5.75 µM]
CC(C)C[C@@H](CC(=O)N[C@@H](CCC(=O)O)CC(=O)O)NC(=O)[C@@H]1CCCC[C@H]1NC(=O)C[C@H](CCCN)NC(=O)C[C@H](Cc1ccccc1)NC(=O)[C@@H]1CCCC[C@H]1N	n	n	n	n
COc1ccc(OC)c(C2CC(=O)N3CN(c4cccc(Cl)c4C)CSC3=C2C#N)c1 (stereo unspecified)	u	n	4µM[single pt active]	n
CCOC(=O)c1cc2ccc(OC(=O)c3ccco3)cc2oc1=O	u	n	n	n
C[N+](C)(C)CCN(Cc1cccs1)c1ccccn1	n[8 µM]	n	n[5.75 µM]	n[5.75 µM]
SMILES	Anthrax LT inh	SmPrx2 inh	AmpC nodet inh	AmpC inh det
COc1ccc(-c2cc(C(=O)NCc3ccccc3)no2)cc1OC	n	u	0.4µM	u
CSc1nnc(Cn2c(=O)sc3ccccc32)n1C	n	n	4µM[single pt active]	n
O=S(=O)(c1ccccc1)N1CCC2(CCCN(c3ccccc3)C2)CC1	u	n	n	n
CCOC(=O)Cc1csc(NC(=O)c2c(-c3ccccc3)noc2C)n1	n	x	n	n
CCn1c2ccccc2c2nnc(SCc3ccccc3)nc21	u	n	4µM[single pt active]	n
CN(C)c1nc(N2CCCCC2)nc(N2CCCCC2)n1	n	n	4µM[single pt active]	n
N#Cc1cc2ccccc2nc1SCC(=O)Nc1ccc(S(=O)(=O)N2CCCC2)cc1	n	n	5µM	n
COc1cc2c(=O)n(Cc3ccco3)c(=O)n(CC(=O)c3cccc(Br)c3)c2cc1OC	n	n	6.3µM	u
CC(=O)C1=C(C)NC(SCC(=O)c2cc(Cl)ccc2Cl)=C(C#N)C1c1ccco1 (stereo unspecified)	10µM	x	u	n
CCn1c(SCc2ccc(OC)cc2)nnc1-c1ccncc1	13µM	n	n	n
COc1cccc(C2CC(=O)N3CN(c4cccc(Cl)c4C)CSC3=C2C#N)c1OC (stereo unspecified)	u	x	4µM[single pt active]	n
CCOc1ccc(C2CC(c3cccc(C)c3)n3nc(N)nc3N2)cc1 (stereo unspecified)	n	n	n	n
